Screens (PubChem BioAssay)
Compounds with a hit are over-represented: about 1.1% of the library has one in this group of screens.
HTR5A ag ctr – activates human HTR5A in OPRM1-OPRD1 agonist counter-screen. hit rate 0.61% among 340,000. P47898. activation, % at 9.3 µM. HTR5A agonist assay, luminescence, cell-based. AID 504692; in the data active means activation mostly above about 9.5%, no sharp cut-off; inactive means mostly below about 7.6%;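 further: 0% = cells with vehicle only and 100% = reference agonist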
HTR5A inv ag – inverse agonist of human HTR5A in OPRM1-OPRD1 counter-screen; P47898; inhibition, % at 9.3 µM; hit rate 0.083% among 340,000; HTR5A cell line, luminescence, inverse agonism; in the data active means inhibition mostly above about 23%, no sharp cut-off; inactive means mostly below about 18%;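 further: 0% = cells with DMSO and 100% = no-cell wells with DMSO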
MOR-DOR inv ag – inverse agonist of human OPRM1-OPRD1 heterodimerization; inhibition, % at 9.3 µM; AID 504357; P35372+P41143; cell-based MOR-DOR heterodimer luminescence, inverse agonism; hit rate 0.21% among 340,000; in the data active means inhibition above about 22%, passing the limit was not always enough;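 further: 0% = cells with DMSO and 100% = wells without cells with DMSO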
Target sequence (P35372 whole entry, looked up): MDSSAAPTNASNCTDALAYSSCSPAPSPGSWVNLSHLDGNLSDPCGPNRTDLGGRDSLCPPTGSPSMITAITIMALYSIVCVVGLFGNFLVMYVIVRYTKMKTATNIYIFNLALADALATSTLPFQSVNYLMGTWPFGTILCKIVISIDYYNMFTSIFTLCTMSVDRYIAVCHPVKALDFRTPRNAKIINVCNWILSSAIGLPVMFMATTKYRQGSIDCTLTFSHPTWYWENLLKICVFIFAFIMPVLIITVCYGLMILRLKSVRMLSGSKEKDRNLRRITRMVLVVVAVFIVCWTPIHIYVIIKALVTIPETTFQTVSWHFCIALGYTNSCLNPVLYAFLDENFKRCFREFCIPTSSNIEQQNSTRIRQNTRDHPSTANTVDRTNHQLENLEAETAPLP
Target sequence (P41143 whole entry, looked up): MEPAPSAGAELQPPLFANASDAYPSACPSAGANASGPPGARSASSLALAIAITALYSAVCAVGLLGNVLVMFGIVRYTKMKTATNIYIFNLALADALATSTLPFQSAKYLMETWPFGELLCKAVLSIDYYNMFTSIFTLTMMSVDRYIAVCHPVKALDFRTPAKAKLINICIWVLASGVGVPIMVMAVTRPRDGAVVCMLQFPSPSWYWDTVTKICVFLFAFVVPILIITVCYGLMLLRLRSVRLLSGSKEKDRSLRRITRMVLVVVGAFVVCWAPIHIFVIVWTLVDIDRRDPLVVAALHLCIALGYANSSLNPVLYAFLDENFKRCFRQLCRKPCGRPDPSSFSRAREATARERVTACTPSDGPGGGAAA
MOR-DOR ag-1 – OPRM1-OPRD1 heterodimerization agonism | P35372+P41143 | cells, luminescence | activation, % at 9.3 µM | hit rate 0.3% among 340,000 | AID 504326;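 further: 0% = vehicle-treated cells and 100% = reference agonist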
MOR-DOR ag-2 – counter-screen for HTR5A agonists: OPRM1-OPRD1 heterodimerization agonism. shares compounds with HTR5A ag ctr. U2OS counter-screen cells, complementation luminescence, 3 h. activation, % at 9.3 µM. hit rate 13% among 800. AID 504913
HTR5A ag conf – confirmation of human HTR5A agonists. HTR5A agonist cell assay, luminescence. activation, % at 9.3 µM. hit rate 17% among 800. shares compounds with HTR5A ag ctr; in the data active means activation above about 17%;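 further: 0% = cells with vehicle only and 100% = full reference agonist response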
Starred values were filed as active, the others as inactive; · = not tested or not shown; ! = a repeat was not active. Unless noted, no stated cut-off is given here; in the data, active means activation above about 18%; inactive means the rest.

SMILES	HTR5A ag ctr	HTR5A inv ag	MOR-DOR inv ag	MOR-DOR ag-1	MOR-DOR ag-2	HTR5A ag conf
COc1ccc(-c2nnc(NC(=O)CS(=O)(=O)c3ccc(F)cc3)o2)c(OC)c1	-1	9	14	-3	·	·
CC(C)C(NS(=O)(=O)c1ccc2c(c1)Cc1cc(S(=O)(=O)NC(C(=O)O)C(C)C)ccc1-2)C(=O)O (configuration not stated)	0	-1	10	-2	·	·
O=C(Cn1ncc2c1-c1ccccc1OC2)Nc1cccc(Cl)c1	9	-27	-22	4	·	·
Cc1c(C(=O)Nc2ccncc2)sc2nc(-c3ccc(F)cc3)cn12	19*	-47	-27	5	7	2
COCCCNc1nc(N)c([N+](=O)[O-])c(NCC2CCCO2)n1 (configuration not stated)	15*	4	17	-3	1	2
COC(=O)CN1CC(=O)N(c2ccccc2)C1=S	1	-3	1	0	·	·
O=S(=O)(c1cnc(Cl)c(Cl)c1)N1CCc2ccccc21	16*	-46	-30	5	121*	-1
O=C(Oc1c(CN2CCOCC2)cc(Cl)c2cccnc12)c1cccs1	-4	10	-2	0	·	·
Cc1c(/C=N/n2cnnc2)c2ccccc2n1CCOc1ccc(Cl)cc1	6	-10	-4	1	·	·
Cc1cccc(N(C(=O)C(F)(F)F)C(C(=O)NC2CCCCC2)c2cccs2)c1 (configuration not stated)	8	9	-52	9	·	·
CCCN1CCC(N(CCc2ccccc2)Cc2ccccc2)CC1	-5	16	-7	1	·	·
CCOc1ccc(C(=O)Nc2ccc(NC(=O)c3ccco3)c(Cl)c2)cc1Br	19*	-83	-84	16	40*	4
O=C1NCCCC1C(=O)Nc1cccc(C(F)(F)F)c1 (configuration not stated)	22*	-52	12	-3	2	1
CC(C)n1c(CNC(=O)c2ccccc2F)nnc1SCC(=O)NC1CCCCC1	-1	4	7	-1	·	·
CCC(C)(C)C1CCC2(CC1)NC(=O)N(CC(=O)NCCc1c[nH]c3ccccc13)C2=O (configuration not stated)	19*	-52	-4	1	2	8
COc1ccc(/C=N/NC(=O)c2ccc(COc3ccccc3Cl)o2)cc1	1	12	0	0	·	·
NC(=O)C1CCN(Cc2nc(-c3ccccc3)no2)CC1	17*	-47	8	-2	0	-1
NS(=O)(=O)c1ccc(NC(=O)Cn2ncc3c2-c2ccccc2OC3)cc1	19*	-57	-28	5	0	4
CC1CC(C)CN(C(=O)C(C)N2CCN(S(=O)(=O)c3ccccc3F)CC2)C1 (configuration not stated)	1	-4	15	-3	·	·
O=C(CCc1nc2ccccc2s1)NCc1ccccc1F	3	21	1	0	·	·
COc1cc2nc(N3CCN(c4cc(C)ccc4C)CC3)nc(N)c2cc1OC	17*	-65	-79	14	13	6
COC(=O)C1Cc2c([nH]c3ccccc23)C2(CCN(Cc3ccccc3)CC2)N1 (configuration not stated)	2	-6	-41	9	·	·
Cn1cc(S(=O)(=O)NCc2cccs2)c(=O)n(C)c1=O	19*	-58	5	-1	1	-1
Cc1cccc(C(=O)Nc2sc(C)c(-c3ccccc3)c2C#N)c1	17*	-22	-40	7	2	3
Cc1ccc(C(=O)N2CCCC(N3CCN(c4cccc(C(F)(F)F)c4)CC3)C2)s1 (configuration not stated)	15*	10	-26	5	6	6
SMILES	HTR5A ag ctr	HTR5A inv ag	MOR-DOR inv ag	MOR-DOR ag-1	MOR-DOR ag-2	HTR5A ag conf
N/C(Cc1ccc(Cl)c(Cl)c1)=N\OC(=O)c1cccs1	44*	-104	-4	1	2	1
CCC(=O)c1ccccc1OCC(=O)Nc1c(C)cccc1C	16*	12	0	0	1	-6
CCOC(=O)C1CCN(C(=O)/C=C/c2ccccc2)CC1	5	3	15	-3	·	·
CCn1ncc(/C=N\NC(=O)c2csc3ccccc23)c1C	18*	-71	16	-3	49*	-4
O=C1OC(c2ccccc2)(c2ccc(O)cc2)c2ccccc21 (configuration not stated)	22*	-87	-3	1	2	12
O=C1CS(=O)(=O)N(Cc2cccc(F)c2)c2ccc(Br)cc21	14	-38	1	0	·	·
Cc1ccc(NC(=O)C/C(N)=N/OC(=O)c2ccccc2)cc1	15*	-21	-48	9	6	2
Cc1ccc2cccc(OCC(=O)N(C)CC(=O)Nc3ccc(F)cc3)c2n1	16*	-41	19	-5	1	2
COC(=O)c1ccc(NC(=O)c2cc[n+](Cc3ccccc3)cc2)cc1	15*	-13	8	-2	0	3
O=C(Nc1cccc(Cl)c1)Nc1cc(S(=O)(=O)N2CCCCC2)ccc1Cl	1	-2	-13	2	·	·
Cc1ccc(NC(=O)NCc2cccn2C)cc1C	0	1	17	-4	·	·
O=C(CN1CCCCC1)n1c2ccccc2c2ccccc21	24*	-63	-12	2	13	4
COc1ccc(CC(C)N2CCN(c3cccc(C(F)(F)F)c3)CC2)cc1OC (configuration not stated)	33*	-106	-27	5	11	29*
COC(=O)C1=C(C)N(Cc2ccccc2)C(=NCCN2CCOCC2)N[C@H]1CCc1ccccc1	6	-6	11	-2	·	·
Oc1ccc(C2CNCCc3c2cc(O)c(O)c3Cl)cc1 (configuration not stated)	32*!	9	-2	0	2	56*
Cc1ccc(S(=O)(=O)N2CCCCC2)cc1NC(=O)CNC(C)c1ccc(Cl)c(Cl)c1 (configuration not stated)	6	-14	-16	4	·	·
COCCN(C(=O)CNC(=O)c1ccco1)C(C(=O)NC1CCCCC1)c1cccnc1 (configuration not stated)	0	-22	-3	0	·	·
COc1ccc(OC)c(NC(=O)C2CCN(S(=O)(=O)c3ccc4c(c3)CC(C)N4C(C)=O)CC2)c1 (configuration not stated)	2	15	19	-4	·	·
Cc1cc(/C=C(\C#N)C(=O)NCCc2c[nH]c3ccccc23)c(C)n1C	66*	-172	7	-1	-1	-5
CN(C)c1ccc(S(=O)(=O)c2ccc(Cl)cc2)cc1	16*	24	-29	5	2	2
CC1CCCN(S(=O)(=O)c2ccc(NC(=O)CN3C(=O)NC(C)(c4ccccc4)C3=O)cc2)C1 (configuration not stated)	5	-15	9	-1	·	·
CC(C(=O)OCC(=O)N1CCN(c2ccccc2)CC1)N1C(=O)c2ccccc2C1=O (configuration not stated)	19*	-47	25	-6	3	1
